In the library only some 13% were active in any assay of this set; here they are far more common.
Lassa entry inh = blocks Lassa virus binding to or entry into cells; Lassa virus pseudotype entry inhibition, cell reporter; Potency, µM (series often up to 37.9 µM), inactives show at the highest dose activity change, negative = inhibition, actives largely listed as inhibitors; actives 1.2% (n = 300,000); calls by dose curve; tested in HEK293 cells; note: potency is the fitted concentration of half-maximal effect; % is set by controls: 0 for no effect and ±100 for the full control effect; nearly all actives have a fitted effect of over 50% in size
MARV entry inh = inhibitors of Marburg virus binding or cell entry; AID 540276; Marburg virus pseudotyped entry inhibition, cell reporter; Potency, µM (top dose mostly 37.8 µM), inactives show at the highest dose activity change, negative = inhibition, usual class: inhibitors; actives 1.8% (n = 300,000); calls by dose curve; tested in HEK293 cells; note: potency is the fitted concentration of half-maximal effect; % is set by controls: 0 for no effect and ±100 for the full control effect
HCV inhibitor = HCV inhibition. Potency, µM (series often up to 41.8 µM), without a hit: at the top dose activity change, negative = inhibition, most hits filed as inhibitors. AID 651820. actives 3.4% (n = 340,000). Huh7.5.1 HCVcc-Cre infection, luciferase reporter, 44 h; active = well fitted inhibition curve with a large enough effect; inconclusive = small, poorly fitted or top-dose-only effect, or another doubt; inactive = no such curve, though single readings can be large or run the other way; note: potency is the fitted concentration of half-maximal effect; % is set by controls: 0 for no effect and ±100 for the full control effect
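Reporter virus HCVcc-Cre (~0.5 moi) infects cells exposed to compound; seeding density 1,000 cells/well with 4 h settling beforehand. Luminescence, 15 sec read, taken 44 h post-infection following a 15 min RT substrate incubation.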
Cycloheximide cs = counter-screen for Shiga toxin inhibitors: cycloheximide protein synthesis inhibition. actives 12% (n = 300,000). cell reporter, cycloheximide protein synthesis inhibition counterscreen. max response, %; in the data active = max response mostly above about 13%, no sharp cut-off; inactive = mostly below about 14%; note: read at 38.3 µM for the half of the compounds with a filed dose; 0% is about no effect
FMDV antiviral = foot and mouth disease virus antiviral activity; Potency, µM (highest dose often 57.9 µM), for inactives: top-dose activity change, negative = inhibition, hits mostly inhibitors; FMDV antiviral cell-based qHTS; actives 1.2% (n = 410,000); AID 1159524; calls by dose curve; tested in HEK293T cells; note: read-out not given here; potency is the fitted concentration of half-maximal effect; % is set by controls: 0 for no effect and ±100 for the full control effect; nearly all actives have a fitted effect of over 45% in size
Shiga toxin inh = Shiga toxin inhibition; inhibition, % at 38.7 µM; Vero cells, Shiga toxin protein synthesis inhibition reporter; actives 9.2% (n = 290,000); AID 2315; in the data active = inhibition mostly above about 28%, no sharp cut-off; inactive = mostly below about 43%; note: 0% is about no effect
Numbers without * were called inactive; ? = inconclusive; nt = not tested or not shown; ! = repeats disagree; [ ] = dose if it differs, or a comment.

SMILES | Lassa entry inh | MARV entry inh | HCV inhibitor | Cycloheximide cs | FMDV antiviral | Shiga toxin inh
Cc1cccc(C(=O)NC(=S)NNC(=O)c2cccs2)c1 | 9.1% | 0.9% | 1.1% | 12.1 | -11.9% | 24.9*
Nc1nnnn1/N=C/C=C/c1ccccc1 | 27.2% | 3.1% | 6.8% | 17.4* | 33.2% | 41.0
Cc1ccc(C(=O)CC(=O)c2ccc(C(C)(C)C)cc2)cc1 | nt | nt | ? | 7.9 | 28.4% | 5.9
COc1ccc(C(=O)CN2CCN(S(=O)(=O)c3cccc([N+](=O)[O-])c3)CC2)cc1OC | nt | -1.4% | 3.9% | 3.3 | -11.3% | -10.2
COc1ccc(C(CCNC(C)c2ccccc2)c2ccc(F)cc2)cc1 (centres undefined) | ? | ? | ? | -8.2 | 31.4% | -18.8
Cc1noc(C)c1NC(=O)N(C)C[C@H]1OCc2cnnn2CCCC(=O)N([C@@H](C)CO)C[C@H]1C | nt | nt | nt | nt | 0.0% | nt
O=C(O)/C(=C\C(=O)c1ccccc1)Nc1ccccc1 | nt | nt | nt | 51.4* | nt | 83.5*
O=C(N/N=C/c1ccccc1O)C1SCCCS1 | nt | nt | ? | 26.3* | 58.2% | 40.0
COc1ccc(C(=O)NNC(=O)CN2CCC(n3nnc4cc(C)ccc43)CC2)cc1 | -2.9% | -3.4% | -5.7% | -3.8 | -3.1% | -9.5
COc1ccc(OC)c(NC(=O)c2cnc3n(c2=O)CCS3)c1 | nt | nt | 5.9% | 9.2 | 3.9% | -5.2
O=C(CSc1nnc2scc(-c3ccccc3)n12)Nc1nsc(-c2ccccc2)n1 | -30.0% | 20.6µM*! | 11.2µM*! | -0.3 | 31.6µM* | -13.8
CC(=O)c1ccc(N2CCN(C(=S)Nc3cccc(Cl)c3)CC2)cc1 | -13.7% | 0.1% | -13.1% | -1.5 | 9.0% | -5.6
O=C(N/N=C/c1ccccc1[N+](=O)[O-])c1cnccn1 | ? | ? | -6.0% | 31.0* | 42.4% | 91.4*
CCn1nc(-c2cccs2)nc2c(=O)n(C)c(=O)nc1-2 | ? | 0.891µM* | 0.562µM* | 26.0* | 1.58µM* | 25.6*
COC(=O)C1=C(C(=O)OC)[C@]2([C@H]3CCCCN[C@@H](Cc4ccccc4)C(=O)N3Cc3ccccc3)C=C[C@H]1O2 | nt | nt | 11.2µM* | nt | ? | nt
O=C(c1ccc(OCC2CCCO2)cc1)N1CCc2ccccc2C1 (centres undefined) | -5.3% | 23.5%[46.1 µM] | 2.9% | 29.8* | 43.3% | 56.3*
Nc1cccc(-c2cnc3ccccc3n2)c1 | nt | nt | -8.9% | 63.9* | 21.4% | 63.1*
CC1CCN(C(=O)COC(=O)c2ccc(Br)o2)CC1 | ? | 9.8% | -9.0% | 66.6* | 67.2% | 93.8*
CC(C)c1ccc(NC(=O)C2CC(=O)Nc3nc4ccccc4n32)cc1 (centres undefined) | nt | nt | 10.0% | 22.8* | -16.1% | 18.4
CC12CCC(C(=O)N(CSC(=S)N/N=C\c3ccccc3O)C1=O)C2(C)C (centres undefined) | ? | -29.6%[46.1 µM] | 0.4% | 26.0* | 1.3% | 56.2
Cc1cccc(NC(=O)c2cc(NC(=O)C3CCCCC3C(=O)O)ccc2N2CCOCC2)c1 (centres undefined) | 11.6% | 1.9% | nt | -1.9 | 13.7% | 11.3
Cc1ccc(NC(=O)c2c(-c3ccccc3Cl)noc2C)nc1 | -0.7%[46.1 µM] | -8.1%[46.1 µM] | -5.0% | -1.3 | -17.4% | 8.3
O=Cc1cccn1-c1ccc2ccccc2c1 | nt | nt | 0.3% | 29.5* | 46.7% | 42.1*
Cc1ccc(/C=C2\C(=O)NC(=S)N(c3ccc(F)cc3)C2=O)o1 | nt | nt | 6.4% | 1.0 | 31.6µM* | 11.1
OC1CCCN(Cc2nc(Cc3ccccc3Cl)no2)C1 (centres undefined) | nt | nt | 4.4% | 17.2* | 6.8% | 27.8
SMILES | Lassa entry inh | MARV entry inh | HCV inhibitor | Cycloheximide cs | FMDV antiviral | Shiga toxin inh
COc1ccc(-c2cc(C(=O)O)c3ccccc3n2)c(OC)c1 | 0.6% | 22.2%[46.1 µM] | 1.4% | -2.4 | -18.3% | 1.3
COc1ccccc1C(=O)/C=C/c1ccc(N2CCCCC2)c([N+](=O)[O-])c1 | ? | ? | 11.2µM* | 62.3* | 35.5µM* | 99.0*
CCOc1cccc(C(=O)NC(=S)Nc2cccnc2)c1 | ? | ? | 1.5% | 38.1* | 42.3% | 80.1*
CC(NC(=O)/C(C#N)=C/c1ccc([N+](=O)[O-])o1)c1ccccc1 (centres undefined) | ? | ? | ? | 10.8 | 28.2µM* | 27.3
O=C(COC(=O)c1ccccn1)NCc1cccc(Cl)c1 | 24.8% | -11.0%[46.1 µM] | 4.5% | nt | -7.3% | nt
O=[N+]([O-])c1ccccc1-c1ccc(/C=N/n2cnnc2)o1 | 19.4%[14.3 µM] | ? | nt | -2.9 | 2.3% | -22.3
